# The full list was thinned out, with the strongest signals kept by preference.
# B1: CVN-E41G (protein)
# chain: MHHHHHHENLYFQSGNFSQACYNSAIQGSVLTSTCIRTNGGYNTSSIDLNSVIGNVDGSLKWQGSNFIETCRNTQLAGSSELAAECKTRAQQFVSTKINLDDHIAAIDGTLKYE
# Columns and labels:
# Experiment in all cases: glycan array binding signal (z-score within array); higher = stronger binding
# Conditions in all cases: glycan notation: IUPAC condensed, linker removed; mutation: E41G
# [1] = target: GlcNAc(b1-2)[GlcNAc(b1-4)]Man(a1-3)[GlcNAc(b1-4)][GlcNAc(b1-2)Man(a1-6)]Man(b1-4)GlcNAc(b1-4)GlcNAc
# Summary of the method: (§1)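 Negative Z-scores can be read as non-binding. The Z-score is calculated within each array and then averaged across arrays of one protein sequence at different concentrations or buffers and across linkers. Arrays, 3228 in all, were curated from the Consortium for Functional Glycomics database and kept only where the protein sequence was available.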
# [2] = target: GlcNAc(b1-2)[GlcNAc(b1-6)]Man(a1-6)[GlcNAc(b1-2)Man(a1-3)]Man(b1-4)GlcNAc(b1-4)GlcNAc
# Summary of the method: as §1
# [3] = target: GlcNAc(b1-3)Gal(b1-4)GlcNAc(b1-2)Man(a1-3)[GlcNAc(b1-3)Gal(b1-4)GlcNAc(b1-2)Man(a1-6)]Man(b1-4)GlcNAc(b1-4)GlcNAc
# Summary of the method: as §1
# [4] = target: GlcNAc(b1-3)Gal(b1-4)GlcNAc(b1-3)Gal(b1-4)GlcNAc(b1-3)Gal(b1-4)GlcNAc(b1-3)Gal(b1-4)GlcNAc(b1-2)[GlcNAc(b1-3)Gal(b1-4)GlcNAc(b1-3)Gal(b1-4)GlcNAc(b1-3)Gal(b1-4)GlcNAc(b1-3)Gal(b1-4)GlcNAc(b1-6)]Man(a1-6)[GlcNAc(b1-3)Gal(b1-4)GlcNAc(b1-3)Gal(b1-4)GlcNAc(b1-3)Gal(b1-4)GlcNAc(b1-3)Gal(b1-4)GlcNAc(b1-2)Man(a1-3)]Man(b1-4)GlcNAc(b1-4)[Fuc(a1-6)]GlcNAc
# Summary of the method: as §1
# [5] = target: GlcNAc(b1-6)Gal(b1-4)GlcNAc
# Summary of the method: as §1
# Kdn(a2-3)Gal(b1-4)GlcNAc = target: Kdn(a2-3)Gal(b1-4)GlcNAc
# Summary of the method: as §1
# [6] = target: Man(a1-2)Man(a1-2)Man(a1-3)Man
# Summary of the method: as §1
# [7] = target: Man(a1-2)Man(a1-2)Man(a1-6)[Man(a1-3)]Man
# Summary of the method: as §1
# Man(a1-2)Man(a1-3)Man = target: Man(a1-2)Man(a1-3)Man
# Summary of the method: as §1
# [8] = target: Man(a1-2)Man(a1-3)[Man(a1-2)Man(a1-6)]Man
# Summary of the method: as §1
# [9] = target: Man(a1-2)Man(a1-3)[Man(a1-2)Man(a1-6)]Man(a1-6)[Man(a1-2)Man(a1-2)Man(a1-3)]Man
# Summary of the method: as §1
# [10] = target: Man(a1-2)Man(a1-3)[Man(a1-6)]Man(a1-6)[Man(a1-2)Man(a1-3)]Man(b1-4)GlcNAc(b1-4)GlcNAc
# Summary of the method: as §1
# [11] = target: Man(a1-2)Man(a1-6)[Man(a1-3)]Man(a1-6)[Man(a1-2)Man(a1-2)Man(a1-3)]Man
# Summary of the method: as §1
# [12] = target: Man(a1-2)Man(a1-6)[Man(a1-3)]Man(a1-6)[Man(a1-2)Man(a1-2)Man(a1-3)]Man(b1-4)GlcNAc(b1-4)GlcNAc
# Summary of the method: as §1
# [13] = target: Man(a1-3)[Man(a1-6)]Man(a1-6)[Man(a1-2)Man(a1-3)]Man(b1-4)GlcNAc(b1-4)GlcNAc
# Summary of the method: as §1
# [14] = target: Neu5Ac(a2-3)Gal(b1-3)GalNAc(b1-4)Gal(b1-4)Glc
# Summary of the method: as §1
# [15] = target: Neu5Ac(a2-3)Gal(b1-3)GlcNAc6S
# Summary of the method: as §1
# [16] = target: Neu5Ac(a2-3)Gal(b1-4)GlcNAc(b1-3)Gal(b1-4)GlcNAc(b1-3)[Neu5Ac(a2-3)Gal(b1-4)GlcNAc(b1-3)Gal(b1-4)GlcNAc(b1-6)]GalNAc
# Summary of the method: as §1
# Neu5Ac(a2-6)Gal = target: Neu5Ac(a2-6)Gal
# Summary of the method: as §1
# [17] = target: Neu5Ac(a2-6)Gal(b1-4)GlcNAc(b1-2)[Neu5Ac(a2-6)Gal(b1-4)GlcNAc(b1-6)]Man(a1-6)[Neu5Ac(a2-6)Gal(b1-4)GlcNAc(b1-2)Man(a1-3)][GlcNAc(b1-4)]Man(b1-4)GlcNAc(b1-4)GlcNAc
# Summary of the method: as §1
# [18] = target: Neu5Ac(a2-6)Gal(b1-4)GlcNAc(b1-3)Gal(b1-4)GlcNAc(b1-3)Gal(b1-4)GlcNAc(b1-2)Man(a1-3)[Neu5Ac(a2-6)Gal(b1-4)GlcNAc(b1-3)Gal(b1-4)GlcNAc(b1-3)Gal(b1-4)GlcNAc(b1-2)Man(a1-6)]GalNAc
# Summary of the method: as §1
# [19] = target: Neu5Ac(a2-6)Gal(b1-4)GlcNAc(b1-6)[Gal(b1-3)GlcNAc(b1-3)]Gal(b1-4)Glc
# Summary of the method: as §1
# [20] = target: Neu5Ac(a2-8)Neu5Ac(a2-8)Neu5Ac(a2-3)Gal(b1-4)Glc
# Summary of the method: as §1
# [21] = target: Neu5Gc(b2-6)Gal(b1-4)GlcNAc
# Summary of the method: as §1
binder,measurement,setting,value
B1,glycan array binding signal (z-score),[1],-0.148
same,glycan array binding signal (z-score),[2],-0.145
same,glycan array binding signal (z-score),[3],-0.152
same,glycan array binding signal (z-score),[4],-0.123
same,glycan array binding signal (z-score),[5],-0.121
same,glycan array binding signal (z-score),Kdn(a2-3)Gal(b1-4)GlcNAc,-0.154
same,glycan array binding signal (z-score),[6],7.32
same,glycan array binding signal (z-score),[7],9.78
same,glycan array binding signal (z-score),Man(a1-2)Man(a1-3)Man,5.5
same,glycan array binding signal (z-score),[8],8.72
same,glycan array binding signal (z-score),[9],11
same,glycan array binding signal (z-score),[10],6.59
same,glycan array binding signal (z-score),[11],8.16
same,glycan array binding signal (z-score),[12],8.78
same,glycan array binding signal (z-score),[13],4
same,glycan array binding signal (z-score),[14],-0.111
same,glycan array binding signal (z-score),[15],-0.165
same,glycan array binding signal (z-score),[16],-0.126
same,glycan array binding signal (z-score),Neu5Ac(a2-6)Gal,-0.168
same,glycan array binding signal (z-score),[17],-0.139
same,glycan array binding signal (z-score),[18],-0.112
same,glycan array binding signal (z-score),[19],-0.167
same,glycan array binding signal (z-score),[20],-0.173
same,glycan array binding signal (z-score),[21],-0.155

# From the supplement of paper PMC8728848
